MITF inh: human MITF inhibition, primary screen | inhibition, % at 2.6 µM | O75030 | hit rate 0.91% among 650,000 | AlphaScreen MITF homodimerization, bead proximity signal; in the data active = inhibition above about 50%;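 also: 0% = vehicle wells with protein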
Target sequence (O75030 whole entry, looked up): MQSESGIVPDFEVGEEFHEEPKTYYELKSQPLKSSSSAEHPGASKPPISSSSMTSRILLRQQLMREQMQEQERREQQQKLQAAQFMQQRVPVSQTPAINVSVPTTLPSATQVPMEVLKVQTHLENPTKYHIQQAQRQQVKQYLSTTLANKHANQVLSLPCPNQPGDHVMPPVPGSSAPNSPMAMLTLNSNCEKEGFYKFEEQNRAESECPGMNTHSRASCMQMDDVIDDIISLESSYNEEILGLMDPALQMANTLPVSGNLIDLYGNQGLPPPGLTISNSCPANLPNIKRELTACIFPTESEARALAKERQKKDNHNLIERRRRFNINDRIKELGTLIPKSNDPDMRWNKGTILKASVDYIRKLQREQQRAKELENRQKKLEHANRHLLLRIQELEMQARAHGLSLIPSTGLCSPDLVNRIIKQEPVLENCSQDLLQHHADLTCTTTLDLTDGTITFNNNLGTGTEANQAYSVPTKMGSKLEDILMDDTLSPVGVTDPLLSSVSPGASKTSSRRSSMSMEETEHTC
FBW7 activator: activators of human E3 ligase FBW7; AlphaScreen FBW7–phospho-cyclin E peptide binding, activator screen; normalized activity (activation), % at 26.1 µM; hit rate 0.13% among 650,000; in the data active = normalized activity above about 1.9%;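 also: purified mutant Fbw7 with reduced substrate affinity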
TEAD-YAP block: TEAD-YAP interaction inhibition; HEK-TIYL cells, TEAD-Gal4/YAP UAS-luciferase luminescence; inhibition, % at 9.12 µM; hit rate 1.4% among 640,000; AID 1259422; in the data active = inhibition above about 32%;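 also: 0% = median of test compound wells and 100% = reference inhibitor wells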
GPR151 activ: activators of human GPR151; activation, % at 11.2 µM; AID 1508602; Q8TDV0; hit rate 1% among 650,000; PathHunter beta-arrestin GPR151 cells, luminescence; in the data active = activation above about 4.9%;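 also: 0% = median of compound wells and 100% = cells with positive control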
GPR151 confirm: human GPR151 activation, confirmation screen; shares compounds with GPR151 activ; GPR151 PathHunter beta-arrestin cells, luminescence, 90 min; % of EA-reagent control over plate median; activation, % at 11.2 µM; 6,700 tested, under 10 active; AID 1508609;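 active = mean percent activation across replicates above the confirmation screen cutoff of 4.91%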
GPR119 ag: counter-screen for GPR151 activators: effect on human GPR119; GPR119 PathHunter beta-arrestin cells, luminescence, 90 min; 0 = compound-well median, 100 = enzyme-acceptor control; activation, % at 11.2 µM; shares compounds with GPR151 activ; hit rate 0.3% among 6,700;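 active = mean percent activation in the counterscreen above 29.09%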;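 also: counterscreen on off-target GPR119 to flag nonselective hits from the GPR151 activator screen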
Numbers without * were called inactive; . = no result shown; ! = a repeat was not active. An excerpt weighted towards active compounds, which were near 3.5% of everything screened.

SMILES	MITF inh	FBW7 activator	TEAD-YAP block	GPR151 activ	GPR151 confirm	GPR119 ag
COc1ccc(/C=N/Nc2nnc(Cc3ccccc3)c(=O)[nH]2)cc1OC	15	0	4	0	.	.
O=C1NCN(c2ccccc2)C12CCN(CCCC(c1ccc(F)cc1)c1ccc(F)cc1)CC2	19	0	4	7.2*!	-1	-12
CC(=O)NC(=O)NC(c1ccccc1)c1cccc(Cl)c1 (configuration not stated)	-9	0	-7	6.1*	0	-1
CC(C)c1ccc(NC(=O)C(=O)NCc2ccccc2)cc1	3	0	-4	4	.	.
COc1ccc(/C=N\Nc2cc(C)nc(-c3ccccc3O)n2)c(OC)c1	6	1	-5	1	.	.
N#Cc1c(-c2ccccc2)cc(-c2ccccc2)nc1SCc1ccc(Cl)c(Cl)c1	5	0	-8	0	.	.
O=C(NC1CC1)c1ccc(-c2nc(NCc3ccccc3)c3ncn(-c4ccccc4)c3n2)cc1	-7	0	2	2	.	.
O=C(CN1C=NS(=O)(=O)c2ccccc21)Nc1ccccc1C(F)(F)F	6	1	5	0	.	.
C=CCN1C(=O)N(c2ccc(Cl)cc2)C(=O)C1CC(=O)Nc1ccc(OCCC)cc1 (configuration not stated)	4	0	12	1	.	.
Cc1ccc(CC(=O)O/N=C(\N)Cc2cccc3ccccc23)cc1	7	0	10	5.5*	0	-4
C=CCOc1ccc(/C=C2\C(=O)NC(C)=C2C(=O)OC)cc1	6	0	-3	5.2*	1	19
Cc1cccc(-c2cc(C(=O)Nc3ccc(F)c([N+](=O)[O-])c3)c3ccccc3n2)c1	-7	0	-7	5.7*	1	18
COCCNC(=O)c1cccc(OC2CCN(C(C)CSC)CC2)c1 (configuration not stated)	-2	0	4	7.0*	0	10
Cc1c(Cl)cccc1NC(=O)C(=O)NCCO	-2	0	-11	5.2*	0	3
CCCCOc1ccc(-c2nnc(-c3ccc(-c4ccccc4)cc3)o2)cc1	5	0	2	5.5*	0	-10
CCNC(=O)C(=O)NCc1cccs1	5	0	1	4.9*	1	1
CCOc1ccc(Nc2nc(NCc3ccco3)c3ccccc3n2)cc1	-3	0	49*	5.1*	0	11
CS(=O)(=O)N(CC(=O)Nc1cccc(F)c1)c1ccccc1Cl	0	0	-6	5.0*	0	2
CS(=O)(=O)N(CC(=O)N1CCOCC1)c1ccc(Oc2ccccc2)cc1	2	0	-5	1	.	.
O=C(Nc1ccc(-c2ccccc2)cc1)c1ccc(C(=O)Nc2ccc(-c3ccccc3)cc2)cc1	8	0	2	0	.	.
CCOC(=O)c1sc2nc(C)n(CC(=O)Nc3cccc(OC)c3)c(=O)c2c1C	2	0	4	2	.	.
c1ccc2c(c1)ncn2CC1CCCCC1	13	1	2	0	.	.
CCOC(=O)c1sc(NC(=O)CSc2ncnc3sc(C)c(C)c23)c(C(=O)OCC)c1C	10	0	9	6.4*	1	8
COC(=O)c1ccc(C(=O)OC)c(NC(=O)COC(=O)c2cc(=O)c3ccccc3o2)c1	12	0	10	2	.	.
O=C(NC(c1ccccc1)c1ccccn1)C1CCN(C(=O)OCc2ccccc2)CC1 (configuration not stated)	4	0	5	-1	.	.
SMILES	MITF inh	FBW7 activator	TEAD-YAP block	GPR151 activ	GPR151 confirm	GPR119 ag
C=CCC(O)(CC=C)C(C)NC(=O)C1CC(Cc2cccc(Cl)c2)=NO1 (configuration not stated)	4	0	-2	11*	1	9
O=C(CSc1ccsc1[N+](=O)[O-])N1CCN(c2ccccn2)CC1	-3	0	-3	5.3*	-1	-2
CCOc1cc(/C=C2/N=C(c3cccc(C)c3)OC2=O)ccc1OS(C)(=O)=O	9	1	12	13*	-1	-18
CCc1nnc(NC(=O)CCCOc2ccccc2C)s1	-3	0	4	12*	1	-2
C=C(C)CNc1nc2nonc2nc1NC1CC1	-3	0	-5	1	.	.
O=C(COc1ccccc1C(=O)Nc1ccccc1)Nc1ccc2c(c1)OCO2	-1	0	1	7.9*	0	-2
CC(C)(C)Nc1nc(NC(C)(C)C)nc(N2CCN(c3ccc4nnnn4n3)CC2)n1	9	0	-13	-1	.	.
Cc1nc(NS(C)(=O)=O)sc1C(=O)O	11	0	8	5.0*	0	5
CN(C)CCNC(=O)C(=O)Nc1ccccc1	8	0	-17	8.4*	-1	-16
NS(=O)(=O)c1ccc(CCNC(=O)c2cc(-c3ccccc3)nc3ccccc23)cc1	-16	0	3	6.2*	1	2
CCOc1ccc(CN2CCN(C(=O)c3c(OC)cccc3OC)CC2)cc1	33	0	25	-1	.	.
O=C(Oc1cccc(NC(=O)c2ccco2)c1)c1ccc(F)c(S(=O)(=O)N2CCOCC2)c1	-14	0	2	0	.	.
C#CCOCC1CCN(S(=O)(=O)CCC)CC1	3	0	-2	3	.	.
CC(=O)Nc1ccc(Nc2cc(C)nc(NCCCN3CCCC3=O)n2)cc1	8	0	-5	5.6*	-1	-8
COc1cc2c(-c3ccccc3Br)nc3c(c(C)nn3-c3ccccc3)c2cc1OC	10	0	10	0	.	.
O=C(O)c1cccc(-c2cnc(NCCCc3ccccc3)c3nccn23)c1	-25	0	-3	-1	.	.
Cc1ccc(Cl)cc1NC(=O)CC(O)(C(F)(F)F)C(F)(F)F	-17	0	6	5.2*	0	6
CC(=O)Nc1ccc(C2NN=C(c3ccccc3)S2)cc1 (configuration not stated)	19	0	-35	-4	.	.
CC(C)NC(=O)CN(c1cccc2ccccc12)S(C)(=O)=O	-16	0	3	8.4*	0	-2
COCCNC(=O)c1ccc(/C=C2\Oc3ccccc3N(C)C2=O)cc1	-20	1	-5	11*	-1	12
O=C(CCc1nnc(CCc2c[nH]c3ccccc23)o1)NCC1CC1	3	0	3	5.4*	1	8
CCOC(=O)c1c(NC(=O)c2ccccc2F)sc(C(=O)Nc2ccccc2C)c1C	3	0	-5	7.9*	1	13
N#CCn1cnc2c(nnn2-c2cccc(F)c2)c1=O	-3	0	10	6.1*	0	-7
Cc1nc2c(c(=O)[nH]1)CCN(Cc1ccc3ncccc3c1)C2	5	0	0	6.5*	0	-2

Assay outcomes deposited in PubChem by The Scripps Research Institute Molecular Screening Center.
